# Source: publication PMC5540273 (PLoS ONE, 2017)
# Test system: T1, PIK4CB
# T1 construct: gene PI4KB
# Settings: concentration: 1 μM, replicates: in singlicate; n = 1
# 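Also: KINOMEscan kinase panel screen.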
row,Compound,%Inh
1,FC(F)(F)c1ccc(/C=C/c2cncnc2Nc2ccc3[nH]c(Cc4ccccc4)nc3c2)cc1 [GW709199],0%
2,O=C(Nc1cccc(-c2nn3ccccc3c2-c2ccnc(Nc3cccc(F)c3)n2)c1)c1c(F)ccc(F)c1Cl [GSK357952],24%
3,O=C(Nc1ccccc1F)NC1CCN(c2ccnc(Nc3ccc(F)cc3)n2)CC1 [GSK1379800],0%
4,Cc1occc1-c1ncc(OC[C@@H](N)Cc2c[nH]c3ccccc23)cc1-c1ccc2[nH]nc(C)c2c1.O=C(O)C(F)(F)F [GSK682037],0%
5,C[C@@H]1CC[C@@H](C(=O)Nc2ccccc2)CN1c1cc(-c2ccc3c(N)n[nH]c3c2)nc(N)n1 [GSK2286062],0%
6,Cl.NC(=O)c1cccc(Nc2nccc(Nc3ccc(Oc4c(Cl)cccc4Cl)c(Cl)c3)n2)c1 [GW659009],0%
7,Cc1ccc(C(=O)Nc2ccc(Nc3ccnc4cc(-c5nccs5)ccc34)cc2O)cc1.Cl [GW494702],30%
8,CNC(=O)c1ccccc1Nc1nc(Nc2ccc(N3CCOCC3)cc2)ncc1Cl.Cl [GSK1576028],56%
9,COc1cc(Nc2nccc(-c3c(-c4cccc(NC(=O)c5c(F)cccc5F)c4)nn4ccccc34)n2)cc(OC)c1OC [GSK323521],11%
10,Nc1ncnc2c1nc(-c1ccccc1)n2-c1ccccc1 [SKF-97293],29%
11,Fc1ccc(-c2ncn(C3CCNCC3)c2-c2ccnc(Oc3ccc(-c4ccccc4)cc3)n2)cc1 [SB-245391],31%
